Screens from PubChem.
Compounds with a hit are over-represented: about 5.5% of the library has one in this group of screens.
Six1-Eya2 blk: qHTS Assay for Inhibitors of the Six1/Eya2 Interaction | Homeobox protein SIX1 (Homo sapiens) + Protein phosphatase EYA2 (Homo sapiens), … | AlphaScreen GST-Six1/His-Eya2 binding, biochemical; stronger effect = lower value | activity change, % (no concentration beside the values) | 0.56% of 360,000 active | AID 651725, 2012; in the data active = activity change below about -65%; inconclusive = mostly about -30% to -63%; also: % is scaled to controls: 0 for no effect and ±100 for the full control effect
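GST-Six1 + His-Eya2 (5X stock: 250/500 nM); Tris pH 8.0, 300 mM NaCl, 0.05% BSA, 0.02% Tween 20; GSH donor/Ni acceptor beads; 1 h 37 °C dark; AlphaScreen readout.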
RORg inh: qHTS for inhibitors of ROR gamma transcriptional activity | Drosophila S2 Gal4-RORgamma UAS-luciferase reporter, 20 h | Potency, µM (titrated, usually from 53.6 µM), for inactives: at the highest dose activity change, negative = inhibition, hits mostly inhibitors | Nuclear receptor ROR-gamma (Mus musculus), P51450 | 5.4% of 310,000 active; also: potency is read from the fitted curve at half-maximal effect; % is scaled to controls: 0 for no effect and ±100 for the full control effect; nearly all actives have a fitted effect of over 60% in size
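ROR gamma transcriptional activity was tracked as Gal4-UAS luciferase output in stably transfected Drosophila Schneider cells, with compound added 1 hr before 700 uM copper sulfate induction and a 20 hr ambient-temperature incubation.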
CBFb-RUNX1 inh: qHTS Assay for Compounds Blocking the Interaction Between CBF-beta and RUNX1 for the Treatment of Acute Myeloid Leukemia; AID 1477, 2009; AlphaScreen CBFb-His/RUNX1-biotin binding, biochemical; Potency, µM (highest dose often 59.8 µM), for inactives: at the highest dose activity, negative = inhibition, usual class: inhibitors; Runt-related transcription factor 1 (Homo sapiens) + Core-binding factor subunit beta …; 230,000 tested, under 10 active; also: % of control where 0% means no effect
Target sequence (Q01196 whole entry, looked up): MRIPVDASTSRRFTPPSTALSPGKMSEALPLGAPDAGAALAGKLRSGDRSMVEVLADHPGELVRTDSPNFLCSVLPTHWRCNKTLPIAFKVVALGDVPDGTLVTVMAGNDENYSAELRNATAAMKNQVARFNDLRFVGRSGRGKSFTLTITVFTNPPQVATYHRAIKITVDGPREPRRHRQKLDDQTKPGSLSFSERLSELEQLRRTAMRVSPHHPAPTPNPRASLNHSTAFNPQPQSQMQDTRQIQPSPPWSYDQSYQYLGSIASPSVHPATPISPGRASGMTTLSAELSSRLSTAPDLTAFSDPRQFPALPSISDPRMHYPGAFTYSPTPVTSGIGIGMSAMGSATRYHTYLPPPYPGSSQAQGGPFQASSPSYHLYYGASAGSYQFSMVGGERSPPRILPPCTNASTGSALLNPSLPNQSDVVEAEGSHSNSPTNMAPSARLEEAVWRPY
Target sequence (Q13951 whole entry, looked up): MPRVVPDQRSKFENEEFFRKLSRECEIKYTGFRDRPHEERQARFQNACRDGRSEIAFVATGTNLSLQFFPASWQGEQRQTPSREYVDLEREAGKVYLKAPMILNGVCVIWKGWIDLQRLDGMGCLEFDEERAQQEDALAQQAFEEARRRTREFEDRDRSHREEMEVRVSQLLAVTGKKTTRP
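Read-out: AlphaScreen. Format: His-CBF-beta with biotinylated RUNX1 (30 nM each) preincubated 20 min, compound 15 min, Ni-chelate plus streptavidin beads 90 min; room temperature throughout.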
MBNL1-CUG inh: qHTS Assay for Inhibitors of MBNL1-poly(CUG) RNA binding; Muscleblind-like protein 1 (Homo sapiens), Q9NR56; 0.036% of 280,000 active; TR-FRET MBNL1-His/biotin-(CUG)12 binding, 665/545 ratio; Potency, µM (highest dose often 57.5 µM), without a hit: top-dose activity change, negative = inhibition, most hits filed as inhibitors; active = well fitted inhibition curve with a large enough effect in the signal ratio, with a control signal flat, not every such curve was filed as active; inconclusive = small, poorly fitted or top-dose-only effect, or effect the other way, or a change in a side signal; inactive = no such curve, though single readings can be large or run the other way; the % refers to the signal ratio; also: potency is read from the fitted curve at half-maximal effect; % is scaled to controls: 0 for no effect and ±100 for the full control effect
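His-tagged MBNL1 binding to biotinylated (CUG)12 RNA was measured by TR-FRET using terbium anti-His antibody (0.055 ng/ul final) and streptavidin-XL665 (5 nM final). Compounds were titrated 92 nM to 58 uM; 60 min at room temperature.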
VP16 counter: VP16 counterscreen qHTS for inhibitors of ROR gamma transcriptional activity | Drosophila S2 Gal4-VP16 UAS-luciferase, luminescence, 20 h | Potency, µM (series often up to 53.6 µM), for inactives: at the highest dose activity, negative = inhibition, usual class: inhibitors | 3.5% of 310,000 active | AID 2546, 2010;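 also: Gal4-VP16 expression switched on by copper sulfate through the metallothionein promoter; potency is read from the fitted curve at half-maximal effect; % is scaled to controls: 0 for no effect and ±100 for the full control effect; nearly all actives have a fitted effect of over 50% in size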
CtBP-E1A blk: qHTS Assay for Inhibitors of the CtBP/E1A Interaction; CtBP / adenovirus E1A interaction (AlphaScreen); AID 651724, 2012; activity change, % (no concentration beside the values); AlphaScreen GST-E1A/His-CtBP binding, 1536-well; stronger effect = lower value; 0.49% of 340,000 active; in the data active = activity change below about -65%; inconclusive = mostly about -30% to -63%; also: % is scaled to controls: 0 for no effect and ±100 for the full control effect
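Steps: dispense buffer (Tris pH 8.0, NaCl 300 mM, TCEP 1 mM, BSA, Tween 20); add 5X protein mix (GST-E1A, His-CtBP, 125 nM each); pin 23 nL compound; 2 h at 37 °C, dark; add 5X beads (50 ug/mL); 1 h; read.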
Numbers without * were called inactive; ? = inconclusive; . = no result shown; ! = repeats disagree; [ ] = another dose, or the depositor's remark. Unless noted, calls follow the shape of the dose curve; as a rule, active = well fitted curve in the direction sought with a large enough effect; inconclusive = small, poorly fitted or top-dose-only effect, or another doubt; inactive = no such curve, though single readings can be large; an effect the other way counts as inactive or inconclusive.

SMILES | Six1-Eya2 blk | RORg inh | CBFb-RUNX1 inh | MBNL1-CUG inh | VP16 counter | CtBP-E1A blk
NNC(=S)Nc1ccc(S(=O)(=O)N2CCOCC2)cc1 | 2.2 | ? | -3.6% | . | 3.2% | 1.3
CCCC(C)C(=O)Nc1nc(C)c(-c2csc(Nc3ccc(Cl)cc3)n2)s1 (configuration not stated) | -5.2 | ? | -11.7% | 23.4% | 11.2µM* | 0.6
COc1ccc(C(=O)NC(=S)N2CCN(c3ccccc3OC)CC2)cc1 | -20.3 | 2µM* | . | 2.3% | ? | -14.9
NC(=O)N/N=C/c1ccc([N+](=O)[O-])o1 | 16.2 | -21.9%[10 µM] | 22.6% | . | ? | -5.4
COc1ccc(-c2n[nH]c(=S)n2Cc2ccccc2)cc1OC | -8.0 | 11.2µM* | . | -2.5% | ? | -0.2
Brc1ccc2nc(-c3ccco3)c(CC3CCCCC3)n2c1 | -11.8 | . | . | . | . | 1.1
COc1ccc2nc(-c3ccc(N(C)C)cc3)sc2c1 | . | 0.631µM* | . | . | 5.01µM* | .
CCOc1ccc(NC2CCCCC2NS(=O)(=O)c2ccccc2)cc1 (configuration not stated) | ? | 13.3% | . | 5.9% | -10.4% | -26.3
CN1C(=O)/C(=C/c2cn(CC(=O)NCc3ccco3)c3ccccc23)NC1=S | . | -20.4% | 4.1% | ? | 5.6% | .
Cc1ccc(CNC(=O)Cn2cnc(S(=O)(=O)N3CCC(C)CC3)c2)o1 | 2.9 | -0.3% | . | 13.2% | 0.2% | 6.9
CC(C)n1c(CSCc2ccc(Cl)cc2Cl)n[nH]c1=S | 5.6 | 1.41µM* | -1.9% | 6.0% | 3.16µM* | 1.6
C=CCc1cccc(C2C(C)CCC3C(=O)N4C(CCC(C)C4c4cccc(CC=C)c4)C(=O)N32)c1 (configuration not stated) | . | 0.7%[10 µM] | 5.6%[13.1 µM] | . | 7.9%[10 µM] | .
O=C(Nc1nc2ccccc2[nH]1)c1ccccc1[N+](=O)[O-] | -1.5 | 8.91µM* | 9.6% | 13.9% | 22.4µM* | 8.2
O=c1c(-c2c(O)cc(O)c3c(=O)cc(-c4ccc(O)cc4)oc23)c(-c2ccc(O)cc2)oc2cc(O)cc(O)c12 | -68.4* | 32.0% | . | -13.8% | -2.4% | -16.0
O=C(/C=C/Nc1ccc(F)c(F)c1)c1ccc(Br)cc1 | 5.2 | 10.2% | 2.9% | 25.8% | -6.2% | 3.5
COc1ccc(NC(=S)N(Cc2ccc(C)cc2)Cc2ccccn2)cc1 | 4.9 | ? | -3.8% | 1.8% | -1.8% | 2.0
Cc1[nH]c2ccccc2c1/C=N/Nc1nc2ccccc2[nH]1 | -19.2 | -1.5% | 1.6% | ? | -18.8% | ?
CC1=C(C(=O)Nc2ccccc2)C(c2ccc(C)cc2)N=C(Nc2nc3ccccc3o2)N1 (configuration not stated) | 0.5 | ? | -4.9% | -0.9% | 11.2µM* | 7.4
COc1ccc(NC(=S)N(CCCN2CCN(C)CC2)Cc2cccs2)cc1 | 3.1 | -10.9% | -2.8% | -5.9% | 0.9% | 2.6
CCCCc1cc2c(cn1)=C(OC(=O)C1CCCC1)C(C)(OC(=O)CC)C(=O)C=2 (configuration not stated) | . | . | -6.8%[13.1 µM] | . | . | .
O=C(Nc1ccccc1Br)C1CCN(S(=O)(=O)c2cccs2)CC1 | 5.7 | . | . | . | . | 7.8
CC(C)CCCCCCCCCCCCC(=O)NCC(=O)NC1C(C)OC(Nc2ncnc3nc[nH]c23)C(O)C1O (configuration not stated) | 10.0 | . | . | . | . | -2.5
CC1CCN(c2ccc(NC(=O)Cc3ccccc3)cc2)CC1 | -23.3 | 24.2% | 10.2% | -3.1% | -14.7% | -0.5
CC(N)C(=O)NC(C(=O)NC(C)C(=O)Nc1cccc2ccccc12)C(C)C (configuration not stated) | -6.9 | . | . | . | . | -2.4
COc1cc(/C=C2/C(=N)N3C=CSC3=NC2=O)ccc1OCCCOc1ccccc1C | -3.3 | 4.47µM* | -1.9% | -7.4% | 2.82µM* | -7.8
SMILES | Six1-Eya2 blk | RORg inh | CBFb-RUNX1 inh | MBNL1-CUG inh | VP16 counter | CtBP-E1A blk
O=C(NC(=S)N1CCCC(O)C1)c1ccco1 (configuration not stated) | -2.2 | . | . | . | . | .
O=C(CC(=O)N/N=C/c1c(F)cccc1Cl)NCCc1ccccc1 | -2.4 | 16.0% | . | 2.3% | -3.1% | .
CCCN(CC1CC1)c1nc(C)nc(Nc2c(Cl)cc(Cl)cc2Cl)c1Cl | -0.7 | 3.55µM* | 3.9% | . | -3.8% | 16.4
COC(=O)c1sc(NC(=S)NC(=O)c2ccccc2C)nc1C | -9.2 | 6.31µM* | 2.7% | 17.9% | 15.8µM* | 0.0
COc1cccc2cc(C(=O)Oc3ccccc3)c(=O)oc12 | 0.1 | ? | . | ? | 10µM* | .
COc1ccc(NC(=S)Nc2ncccc2C)c(OC)c1 | ? | 3.16µM* | -29.5% | -3.4% | 10µM* | -9.6
Cc1c(NC(=S)NC(=O)C(C)(C)C)cccc1[N+](=O)[O-] | -8.5 | 14.1µM* | -2.5% | 22.5% | 20µM* | 1.8
COc1ccc(NC(=O)COC(=O)c2cccn2C)cc1S(=O)(=O)N1CCCCC1 | -8.9 | . | . | . | . | -14.9
Cc1ccc(C(=O)Nc2ccc3ncccc3c2)cc1 | 25.9 | 14.1µM* | . | 7.3% | 11.2µM* | 7.6
CSCCC(C(=O)NCc1ccccc1)n1c(Cc2cc(F)cc(F)c2)nc2ccccc21 (configuration not stated) | -15.5 | . | . | . | . | 3.4
O=[N+]([O-])c1ccc2c(c1)[nH]c(=S)n2-c1ccccc1 | 0.0 | 5.01µM* | -12.7% | 29.3% | -6.9% | -26.0
CCn1c(COc2ccc(Cl)cc2)nnc1SCc1nc2ccccc2[nH]1 | -2.4 | 11.2µM* | -4.1% | -8.7% | ? | -8.6
Cc1cccc(-n2ncc3c(NC(C)C)ncnc32)c1 | 0.5 | ? | 9.2% | -0.6% | ? | -20.0
COc1ccc(OC)c(/C=N/NC(=O)c2cc(-c3ccc(C)o3)nc3ccccc23)c1 | -13.4 | ? | 2.8% | . | ? | -4.9
CCCC(=O)Nc1nnc(-c2ccc(Cl)s2)o1 | -19.7 | 8.91µM* | -2.9% | 26.1% | ? | -14.3
Cc1cc(C)c2oc(-c3ccc(C)c(NC(=S)NC(=O)c4cccs4)c3)nc2c1 | -0.6 | 2µM* | 4.7% | -13.1% | ? | 11.4
Cc1ccc(-c2cc(C(F)F)n3ncc(C(=O)N4CCCCC4c4cccnc4)c3n2)cc1 (configuration not stated) | 1.8 | 6.6% | -3.4% | -4.8% | 4.5% | 2.1
C=C1CCC2[C@](C)(CO)C(O)CC[C@]2(C)C1C/C=C1/C(=O)OCC1O (some centres not stated) | . | 12.6µM* | . | . | -13.5% | .
